# Laboratory results as given in PubChem BioAssay (Tox21).
# Records with an inconclusive call do not appear. A call without a number means that no potency is given here. Active and inactive are the calls of the source. Unless noted, calls follow the shape of the full dose curve.
# How the values were obtained:
# [1] = qHTS assay to identify small molecule agonists of the sonic hedgehog signaling (Shh) pathway (AID 1259368); also: series mostly up to about 92 µM; nearly all actives have a fitted effect of over 15% in size
# Method in brief: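 NIH/3T3-derived 3T3Gli1-Luc cells carrying a stably integrated Gli1 response element–firefly luciferase reporter were plated, left 4 hr at 37 C, then given compounds in DMSO for 24 hr. Luminescence was read 30 min after adding luciferase reagent.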
# [2] = qHTS assay to identify small molecule antagonists of the sonic hedgehog signaling (Shh) pathway (AID 1259369); also: nearly all actives have a fitted effect of over 45% in size; also: potency is read from the fitted curve at half-maximal effect
# Method in brief: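 NIH/3T3-derived 3T3Gli1-Luc cells with stably integrated Gli1-Luc reporter were preincubated 4hr at 37 C, then given compounds in DMSO plus Shh conditioned medium and incubated 24hr. Firefly luciferase luminescence read after 30min reagent at room temperature.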
# [3] = qHTS assay to identify small molecule agonists of the androgen receptor (AR) signaling pathway in the presence of an antagonist - cell viability counter screen (AID 1259379; active = well fitted curve in the direction sought with a large enough effect in the repeat runs; an effect the other way counts as inactive or inconclusive; also: nearly all actives have a fitted effect of over 25% in size; also: potency is read from the fitted curve at half-maximal effect)
# Method in brief: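 MDA-kb2 human breast carcinoma cells (stable MMTV-luciferase, AR/GR responsive) were seeded 3,000 cells/well, pre-incubated 5 hr at 37C without CO2, then given 3.0uM nilutamide and compounds at 15 concentrations for 16 hr. Viability was read by CellTiter-Fluor fluorescence.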
# [4] = qHTS assay to identify small molecule agonists of the estrogen receptor beta (ER-beta) signaling pathway - cell viability counter screen (AID 1259380; active = well fitted curve in the direction sought with a large enough effect in the repeat runs; an effect the other way counts as inactive or inconclusive; also: nearly all actives have a fitted effect of over 30% in size; also: potency is read from the fitted curve at half-maximal effect)
# Method in brief: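 ER-beta-UAS-bla HEK293T cells in medium with 2% charcoal-stripped FBS were preincubated 6 hr at 37C, dosed with compound in DMSO for 16 hr, then after the bla read, CellTiter-Glo was added for 30 min at room temperature; luminescence recorded.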
# [5] = qHTS assay to identify small molecule agonists or antagonists of the thyroid stimulating hormone receptor (TSHR) signaling pathway - wild type cell line counter screen (AID 1259384)
# Method in brief: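 Counter screen in untransfected Hek293: compounds (15-point titration, triplicate) plus phosphodiesterase inhibitor Ro20-1724 added after 18 h plating; 30 min RT. Intracellular cAMP via competitive d2/cryptate immunoassay, 1 h incubation.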
# [6] = target: Thyrotropin receptor (Homo sapiens) (UniProt P16473); experiment: qHTS assay to identify small molecule antagonists of the thyroid stimulating hormone receptor (TSHR) signaling pathway (AID 1259385); also: nearly all actives have a fitted effect of over 20% in size
# Thyrotropin receptor (Homo sapiens), sequence (P16473 whole entry, looked up): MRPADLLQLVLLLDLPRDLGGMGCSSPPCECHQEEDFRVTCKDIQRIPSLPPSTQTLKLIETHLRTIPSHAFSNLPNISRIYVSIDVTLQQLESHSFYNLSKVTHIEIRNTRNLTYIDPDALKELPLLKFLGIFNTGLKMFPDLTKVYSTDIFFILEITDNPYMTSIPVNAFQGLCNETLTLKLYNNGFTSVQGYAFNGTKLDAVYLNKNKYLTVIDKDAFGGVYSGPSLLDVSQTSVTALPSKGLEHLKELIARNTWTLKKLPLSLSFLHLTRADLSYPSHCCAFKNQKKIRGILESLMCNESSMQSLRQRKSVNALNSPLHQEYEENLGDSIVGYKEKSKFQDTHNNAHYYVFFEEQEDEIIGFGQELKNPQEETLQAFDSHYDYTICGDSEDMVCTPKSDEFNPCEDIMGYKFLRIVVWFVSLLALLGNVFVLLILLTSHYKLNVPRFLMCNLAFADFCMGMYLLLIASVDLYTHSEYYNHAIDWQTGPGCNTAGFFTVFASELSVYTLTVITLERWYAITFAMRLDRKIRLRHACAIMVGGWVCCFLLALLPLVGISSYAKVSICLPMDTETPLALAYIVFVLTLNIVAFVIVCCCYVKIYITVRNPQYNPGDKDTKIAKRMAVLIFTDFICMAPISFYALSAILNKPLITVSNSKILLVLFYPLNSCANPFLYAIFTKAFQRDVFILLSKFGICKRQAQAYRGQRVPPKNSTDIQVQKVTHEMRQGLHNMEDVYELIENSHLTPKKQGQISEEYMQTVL
# Method in brief: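 Antagonist mode: compound-treated TSHR-expressing HEK293 cells were stimulated with 1.5 ng/mL TSH (final) in presence of Ro20-1724 for 30 min at RT. HTRF cAMP detection after 1 h; each compound tested at 15 concentrations, triplicate.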
# [7] = qHTS assay to identify small molecule agonists of the estrogen receptor alpha (ER-alpha) signaling pathway in the presence of an antagonist - cell viability counter screen (AID 1259386; active = well fitted curve in the direction sought with a large enough effect in the repeat runs; an effect the other way counts as inactive or inconclusive;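 also: series mostly up to about 92 µM; cells exposed to compounds for 22 h at 37 °C before the viability read; nearly all actives have a fitted effect of over 30% in size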)
# Method in brief: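 VM7Luc4E2 cells (endogenous full-length ER-alpha, 4×ERE-luciferase) were held 5 days in phenol red-free medium with 10% charcoal-stripped FBS, plated, then given 10.0nM ICI-182,780 and compounds at 15 concentrations for 22hr at 37C; viability read by CellTiter-Fluor fluorescence.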
# [8] = target: Progesterone receptor (Homo sapiens) (UniProt P06401); experiment: qHTS assay to identify small molecule agonists of the progesterone receptor (PR) signaling pathway (AID 1346784); also: nearly all actives have a fitted effect of over 30% in size
# Progesterone receptor (Homo sapiens), sequence (P06401 whole entry, looked up): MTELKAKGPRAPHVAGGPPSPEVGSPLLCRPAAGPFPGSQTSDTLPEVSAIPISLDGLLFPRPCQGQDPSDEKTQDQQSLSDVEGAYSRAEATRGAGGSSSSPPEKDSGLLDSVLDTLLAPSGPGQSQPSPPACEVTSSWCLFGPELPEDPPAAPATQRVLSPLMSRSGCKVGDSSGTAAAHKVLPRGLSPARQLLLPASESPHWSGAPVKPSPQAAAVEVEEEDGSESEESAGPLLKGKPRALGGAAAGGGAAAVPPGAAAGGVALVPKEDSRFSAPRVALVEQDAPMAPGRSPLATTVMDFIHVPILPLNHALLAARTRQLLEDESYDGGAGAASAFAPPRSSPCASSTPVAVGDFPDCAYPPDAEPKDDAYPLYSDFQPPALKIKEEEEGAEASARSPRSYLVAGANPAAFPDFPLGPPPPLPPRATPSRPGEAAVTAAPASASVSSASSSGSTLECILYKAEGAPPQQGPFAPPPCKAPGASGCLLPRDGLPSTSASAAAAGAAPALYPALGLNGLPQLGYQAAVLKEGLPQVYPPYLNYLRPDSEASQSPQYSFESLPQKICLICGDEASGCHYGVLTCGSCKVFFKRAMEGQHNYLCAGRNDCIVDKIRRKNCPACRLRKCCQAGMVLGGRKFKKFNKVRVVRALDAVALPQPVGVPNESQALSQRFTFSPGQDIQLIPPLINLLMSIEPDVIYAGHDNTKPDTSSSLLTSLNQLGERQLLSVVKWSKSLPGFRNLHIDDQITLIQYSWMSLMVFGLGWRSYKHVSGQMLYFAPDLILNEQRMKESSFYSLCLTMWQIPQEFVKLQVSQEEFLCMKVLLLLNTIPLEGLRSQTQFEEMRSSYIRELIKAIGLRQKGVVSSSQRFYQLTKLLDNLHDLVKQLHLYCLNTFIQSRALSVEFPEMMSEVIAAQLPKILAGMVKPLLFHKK
# Method in brief: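 Cells (PR-UAS-bla HEK 293T, GripTite) were plated in assay medium containing 2% charcoal-stripped FBS and incubated 6 hr. Test compounds in DMSO were added for 16 hr at 37C. FRET substrate was then loaded for 2 hr at room temperature before fluorescence reading.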
# [9] = target: Thyrotropin-releasing hormone receptor (Homo sapiens) (UniProt P34981); experiment: qHTS assay to identify small molecule antagonists of the thyrotropin-releasing hormone receptor (TRHR) signaling pathway (AID 1346877; active = well fitted inhibition curve with a large enough effect in the repeat runs, not every such curve was filed as active; also: series mostly up to about 51 µM)
# Thyrotropin-releasing hormone receptor (Homo sapiens), sequence (P34981 whole entry, looked up): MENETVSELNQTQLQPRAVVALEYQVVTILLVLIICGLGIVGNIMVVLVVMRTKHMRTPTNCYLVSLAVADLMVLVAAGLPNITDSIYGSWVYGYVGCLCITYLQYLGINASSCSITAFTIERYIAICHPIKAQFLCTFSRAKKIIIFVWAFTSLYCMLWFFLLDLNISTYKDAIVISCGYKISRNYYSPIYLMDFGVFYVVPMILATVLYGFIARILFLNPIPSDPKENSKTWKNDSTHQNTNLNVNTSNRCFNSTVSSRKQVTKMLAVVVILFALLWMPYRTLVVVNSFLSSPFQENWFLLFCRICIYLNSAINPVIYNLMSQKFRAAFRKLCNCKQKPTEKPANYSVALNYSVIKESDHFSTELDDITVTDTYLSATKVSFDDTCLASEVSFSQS
# Method in brief: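 TRHR-expressing HEK293 cells were seeded, cultured 18 h at 37 °C, then loaded with calcium dye for 2 h. Compounds were pre-incubated 5 min at room temperature before 1 nM TRH (final) was added, and kinetic fluorescence was recorded for 3 min.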
# [10] = target: Estrogen receptor (Homo sapiens) (UniProt P03372); experiment: qHTS assay to identify small molecule agonists of the estrogen receptor alpha (ER-alpha) signaling pathway in the presence of an antagonist (AID 1259383); also: top concentration of the series differs between compounds; nearly all actives have a fitted effect of over 15% in size
# Estrogen receptor (Homo sapiens), sequence (P03372 whole entry, looked up): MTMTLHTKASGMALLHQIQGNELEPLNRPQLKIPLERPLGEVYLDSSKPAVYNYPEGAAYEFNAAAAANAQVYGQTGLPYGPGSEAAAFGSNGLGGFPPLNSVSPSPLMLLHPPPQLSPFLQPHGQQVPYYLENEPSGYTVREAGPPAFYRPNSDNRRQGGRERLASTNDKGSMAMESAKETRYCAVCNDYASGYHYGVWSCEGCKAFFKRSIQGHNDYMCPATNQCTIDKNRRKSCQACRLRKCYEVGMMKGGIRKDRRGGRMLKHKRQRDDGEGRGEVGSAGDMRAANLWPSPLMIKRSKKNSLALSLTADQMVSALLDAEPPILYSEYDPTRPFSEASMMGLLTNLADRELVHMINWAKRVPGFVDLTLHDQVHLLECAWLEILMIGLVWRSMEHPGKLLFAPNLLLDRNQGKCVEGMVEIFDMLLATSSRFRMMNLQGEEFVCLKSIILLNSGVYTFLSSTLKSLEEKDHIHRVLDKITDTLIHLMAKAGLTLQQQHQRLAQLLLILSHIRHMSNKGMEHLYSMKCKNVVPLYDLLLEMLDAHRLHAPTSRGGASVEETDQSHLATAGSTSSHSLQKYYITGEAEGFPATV
# Method in brief: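 VM7Luc4E2 cells (endogenous full-length ER-alpha, 4×ERE-luciferase) were precultured 5 days in phenol red-free medium with 10% charcoal-stripped FBS, given 10.0nM ICI-182,780 (final), then treated with compounds at 15 concentrations for 22hr at 37C; luminescence read with ONE-Glo.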
# [11] = target: Progesterone receptor (Homo sapiens) (UniProt P06401); experiment: qHTS assay to identify small molecule antagonists of the progesterone receptor (PR) signaling pathway (AID 1346795; active = well fitted inhibition curve with a large enough effect in the signal ratio in the repeat runs, not every such curve was filed as active; the % refers to the signal ratio; also: potency is read from the fitted curve at half-maximal effect)
# Method in brief: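 Antagonist mode: compounds tested against 1 nM (final) promegestone stimulation in HEK293T cells expressing PR-UAS-bla reporter, 16 hr at 37C, 5% CO2; beta-lactamase activity detected via B/G FRET substrate after 2 hr at room temperature.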
# [12] = qHTS assay to identify small molecule antagonists of the progesterone receptor (PR) signaling pathway - cell viability counter screen (AID 1346798; active = well fitted curve in the direction sought with a large enough effect in the repeat runs; an effect the other way counts as inactive or inconclusive; also: nearly all actives have a fitted effect of over 50% in size; also: potency is read from the fitted curve at half-maximal effect)
# Method in brief: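 Counter screen for cytotoxicity: viability of PR-UAS-bla HEK293T cells was measured with CellTiter-Glo luminescence following 16 hr compound exposure in the presence of R5020.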
# [13] = qHTS assay to identify small molecule agonists of the progesterone receptor (PR) signaling pathway - cell viability counter screen (AID 1346799); also: nearly all actives have a fitted effect of over 45% in size
# Method in brief: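 Cells (PR-UAS-bla HEK293T) are plated at 3,000/well in 2% charcoal-stripped FBS medium, rested 6 hr, dosed and incubated 16 hr at 37C. CellTiter-Glo is then added and luminescence measured after 30 min at room temperature.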
# [14] = qHTS assay to identify small molecule agonists of the TGF-beta/Smad signaling pathway - cell viability counter screen (AID 1346829; active = well fitted curve in the direction sought with a large enough effect in the repeat runs; an effect the other way counts as inactive or inconclusive; also: nearly all actives have a fitted effect of over 45% in size; also: potency is read from the fitted curve at half-maximal effect)
# Method in brief: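 Same-well cytotoxicity: CellTiter-Glo added after the 2 hr room-temperature beta-lactamase substrate step, luminescence measured 30 min later; cells had 5 hr of compound at 37 C.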
# [15] = qHTS assay to identify small molecule agonists of the TGF-beta/Smad signaling pathway (AID 1346859; active = well fitted activation curve with a large enough effect in the signal ratio in the repeat runs, not every such curve was filed as active; the % refers to the signal ratio; also: series mostly up to about 77 µM)
# Method in brief: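 Reporter line: HEK 293T with stably integrated SBE-controlled beta-lactamase. Compound exposure lasts 5 hr at 37 C and 5% CO2; substrate loading follows for 2 hr at room temperature, with emission read at 460 and 530 nm.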
# [16] = qHTS assay to identify small molecule antagonists of the estrogen receptor beta (ER-beta) signaling pathway - cell viability counter screen (AID 1259382; active = well fitted curve in the direction sought with a large enough effect in the repeat runs; an effect the other way counts as inactive or inconclusive; also: nearly all actives have a fitted effect of over 55% in size; also: potency is read from the fitted curve at half-maximal effect)
# Method in brief: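 ER-beta-UAS-bla HEK293T cells (2,000/well, 2% charcoal-stripped FBS) were pre-incubated 6 hr at 37C, then given compound plus 1nM final 17-beta-estradiol for 16 hr. Viability was read in the same wells by CellTiter-Glo luminescence after 30 min at room temperature.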
# [17] = qHTS assay to identify small molecule antagonists of the TGF-beta/Smad signaling pathway - cell viability counter screen (AID 1346824; active = well fitted curve in the direction sought with a large enough effect in the repeat runs; an effect the other way counts as inactive or inconclusive; also: nearly all actives have a fitted effect of over 50% in size; also: potency is read from the fitted curve at half-maximal effect)
# Method in brief: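 Cytotoxicity counter-screen run in the same wells as the beta-lactamase Smad reporter read: CellTiter-Glo luminescence after 30 min at room temperature. HEK 293T SBE-bla cells had 5 hr compound exposure at 37 C with TGF-beta1 (0.25 ng/mL stock).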
# [18] = target: Androgen receptor (Homo sapiens) (UniProt P10275); experiment: qHTS assay to identify small molecule agonists of the androgen receptor (AR) signaling pathway in the presence of an antagonist (AID 1259381); also: nearly all actives have a fitted effect of over 15% in size
# Androgen receptor (Homo sapiens), sequence (P10275 whole entry, looked up): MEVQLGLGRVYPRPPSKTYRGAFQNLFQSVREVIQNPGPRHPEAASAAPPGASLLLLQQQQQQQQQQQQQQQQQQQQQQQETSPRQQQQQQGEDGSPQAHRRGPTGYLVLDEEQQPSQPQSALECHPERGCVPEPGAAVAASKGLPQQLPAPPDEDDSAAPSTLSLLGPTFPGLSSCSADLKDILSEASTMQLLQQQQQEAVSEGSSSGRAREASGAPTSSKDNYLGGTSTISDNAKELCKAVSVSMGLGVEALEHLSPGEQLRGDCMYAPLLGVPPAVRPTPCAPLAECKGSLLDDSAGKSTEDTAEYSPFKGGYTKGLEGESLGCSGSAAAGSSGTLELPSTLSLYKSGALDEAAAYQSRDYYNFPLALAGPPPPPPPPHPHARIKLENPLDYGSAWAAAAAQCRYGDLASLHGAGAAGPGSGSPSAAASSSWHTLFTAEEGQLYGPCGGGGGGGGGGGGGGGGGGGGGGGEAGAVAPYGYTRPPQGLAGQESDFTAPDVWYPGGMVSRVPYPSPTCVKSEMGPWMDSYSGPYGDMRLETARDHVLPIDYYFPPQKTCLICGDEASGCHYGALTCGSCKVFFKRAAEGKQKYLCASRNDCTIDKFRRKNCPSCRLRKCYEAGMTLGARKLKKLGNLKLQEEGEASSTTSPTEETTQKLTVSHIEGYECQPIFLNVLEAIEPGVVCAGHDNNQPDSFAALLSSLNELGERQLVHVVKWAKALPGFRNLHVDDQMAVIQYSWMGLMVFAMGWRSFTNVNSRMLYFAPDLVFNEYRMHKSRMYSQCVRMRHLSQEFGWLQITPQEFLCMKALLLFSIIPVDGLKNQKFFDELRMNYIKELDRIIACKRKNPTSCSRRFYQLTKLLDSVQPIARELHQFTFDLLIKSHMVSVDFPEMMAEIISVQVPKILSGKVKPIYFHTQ
# Method in brief: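 MDA-kb2 human breast carcinoma cells carrying an MMTV-luciferase reporter (AR- and GR-responsive) were treated with compounds at 15 concentrations plus 3.0uM final nilutamide for 16hr at 37C without CO2; luminescence was read after ONE-Glo addition.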
# [19] = target: Estrogen receptor beta (Homo sapiens) (UniProt Q92731); experiment: qHTS assay to identify small molecule antagonists of the estrogen receptor beta (ER-beta) signaling pathway (AID 1259378; active = well fitted inhibition curve with a large enough effect in the signal ratio in the repeat runs, not every such curve was filed as active; the % refers to the signal ratio; also: potency is read from the fitted curve at half-maximal effect)
# Estrogen receptor beta (Homo sapiens), sequence (Q92731 whole entry, looked up): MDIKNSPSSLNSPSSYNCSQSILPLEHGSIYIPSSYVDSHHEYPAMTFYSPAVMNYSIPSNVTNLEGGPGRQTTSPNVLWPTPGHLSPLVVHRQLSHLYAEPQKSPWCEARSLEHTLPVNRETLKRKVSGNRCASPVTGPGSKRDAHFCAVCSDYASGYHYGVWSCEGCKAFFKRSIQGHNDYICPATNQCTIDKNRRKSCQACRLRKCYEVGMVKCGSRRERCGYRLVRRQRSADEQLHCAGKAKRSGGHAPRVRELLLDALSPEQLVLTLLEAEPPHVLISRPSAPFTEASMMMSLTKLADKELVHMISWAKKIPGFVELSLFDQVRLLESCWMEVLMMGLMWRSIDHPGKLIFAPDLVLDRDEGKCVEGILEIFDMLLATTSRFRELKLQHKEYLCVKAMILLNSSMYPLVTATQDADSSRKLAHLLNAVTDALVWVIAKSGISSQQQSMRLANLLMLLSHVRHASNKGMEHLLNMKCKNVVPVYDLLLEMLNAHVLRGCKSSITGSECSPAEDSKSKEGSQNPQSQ
# Method in brief: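 Antagonist mode: compounds added to beta-lactamase reporter HEK293T ER-beta-UAS cells stimulated with E2 (1nM final), 16 hr at 37C. LiveBLAzer B/G FRET substrate, 2 hours room temperature, fluorescence read-out.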
SMILES,Potency [1],Potency [2],Potency [3],Potency [4],outcome [5],Potency [6],Potency [7],Potency [8],outcome [9],Potency [10],Potency [11],Potency [12],Potency [13],Potency [14],Potency [15],Potency [16],Potency [17],Potency [18],Potency [19]
O=C(O)c1cccc(-c2noc(-c3ccccc3F)n2)c1,inactive,0.237 µM (active),inactive,26.6 µM (active),inactive,inactive,inactive,inactive,inactive,–,–,–,–,–,–,–,–,–,–
C(=C\c1ccccc1)/c1ccccc1,inactive,inactive,inactive,inactive,inactive,inactive,inactive,inactive,inactive,inactive,inactive,inactive,inactive,inactive,inactive,–,–,–,–
CCOC(C)=O,inactive,inactive,inactive,inactive,inactive,inactive,inactive,inactive,inactive,inactive,–,inactive,inactive,inactive,inactive,inactive,inactive,–,–
C[C@H]1c2cccc(O)c2C(O)=C2C(=O)[C@]3(O)C(O)=C(C(N)=O)C(=O)[C@@H](N(C)C)[C@@H]3[C@@H](O)[C@@H]21,inactive,inactive,inactive,inactive,–,–,inactive,–,inactive,inactive,–,inactive,inactive,inactive,–,inactive,inactive,inactive,–
Oc1cccc(Nc2ccccc2)c1,inactive,inactive,inactive,inactive,inactive,inactive,inactive,inactive,inactive,–,20.2 µM (active),–,–,inactive,inactive,inactive,inactive,–,–
CN1C(=O)N(c2ccccc2Br)Cc2cnc(Nc3ccc4c(c3)OCC(CO)O4)nc21 (centres undefined),inactive,6.86 µM (active),61.1 µM (active),34.4 µM (active),inactive,inactive,–,–,inactive,inactive,–,38.6 µM (active),–,34.7 µM (active),inactive,38.6 µM (active),–,–,–
Cc1cc(O)c(C)c(C)c1O,inactive,inactive,inactive,inactive,–,–,inactive,inactive,inactive,inactive,inactive,inactive,inactive,inactive,inactive,inactive,inactive,inactive,–
CCOC(=O)c1ccc(O)c(O)c1,inactive,29.8 µM (active),inactive,inactive,inactive,inactive,inactive,inactive,–,inactive,inactive,inactive,–,inactive,inactive,inactive,–,–,–
COc1ccccc1NC(=O)c1cc2ccccc2cc1O,inactive,27.3 µM (active),–,54.5 µM (active),inactive,–,inactive,–,–,inactive,24.3 µM (active),–,–,–,inactive,–,49 µM (active),inactive,17.2 µM (active)
CC[N+](CC)(CCNC(=O)C(=O)NCC[N+](CC)(CC)Cc1ccccc1Cl)Cc1ccccc1Cl,inactive,inactive,inactive,inactive,–,–,inactive,inactive,inactive,inactive,inactive,inactive,inactive,inactive,inactive,–,–,–,inactive
CCOC(=O)c1ccc(I)cc1,inactive,inactive,inactive,inactive,inactive,inactive,inactive,–,inactive,inactive,inactive,inactive,–,inactive,inactive,inactive,inactive,–,–
C=C(C)[C@@H]1CCC2=CCC[C@@H](C)[C@]2(C)C1,inactive,24.3 µM (active),inactive,inactive,inactive,inactive,inactive,–,inactive,inactive,inactive,–,–,inactive,inactive,inactive,inactive,inactive,–
CNC(=O)c1cnn(-c2nc(N)c3ncn([C@@H]4O[C@H](CO)[C@@H](O)[C@H]4O)c3n2)c1,inactive,inactive,inactive,inactive,inactive,inactive,inactive,inactive,inactive,inactive,–,–,inactive,inactive,inactive,inactive,inactive,–,–
